This is a sample that favours compounds with a hit; in the whole collection about 2.2% have one here.
Shn3 3UTR inh: inhibitors of Schnurri-3 3'UTR reporter in osteoblasts; Clone20 osteoblast Shn3 3'UTR firefly luciferase, 24 h; 0.52% of 360,000 active; inhibition, % at 12.5 µM; AID 588674;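 active = mean inhibition of at least 75% with every replicate also reaching 75%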;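 also: 0% = median of neutral control wells and 100% = pilot-screen positive control compound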
LGR2 antag: Drosophila LGR2 receptor signaling inhibition | HEK293 LGR2, CRE-luciferase, bursicon-stimulated, 4 h | inhibition, % at 9.99 µM | 0.35% of 380,000 active | AID 720647;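 active = drop in luminescence signal, shown as inhibition above about 50% in the replicate tests, limit read from the data, passing the limit was not always enough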;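 also: agonist challenge used bursicon conditioned medium at about half maximal strength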
EWS-Fli block: inhibitors of EWS/Fli oncoprotein transcriptional activity. 0.67% of 350,000 active. A673 NR0B1-luciferase reporter, viability-normalised. inhibition, % at 12.6 µM. AID 651661;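 active = mean inhibition of at least 50% after viability correction, with every replicate also passing that limit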;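 also: firefly luciferase signal divided by Alamar Blue viability fluorescence both relative to DMSO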
MITF TRPM1 inh: reduces MITF-dependent TRPM1 promoter luciferase signal; inhibition, % at 12.5 µM; 0.83% of 330,000 active; SK-MEL-5 TRPM1 promoter luciferase, 24 h;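 active = mean inhibition across replicates of 60% or more, whatever share of single replicates reaches that level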
PAX8 inh HTS: lowers PAX8-driven luciferase in RMG-I cells | RMG-I TPO-luciferase reporter, SteadyGlo, 24 h | AID 652154 | 1.2% of 360,000 active | inhibition, % at 12.6 µM;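 active = mean replicate inhibition at least 60% with every replicate also reaching 60%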;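 also: luciferase light reporting Pax8 driven TPO promoter activity; plate controls were median of neutral control wells for no effect and mitoxantrone controls for full effect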
LMP1 NFkB inh: inhibitors of Epstein-Barr LMP1-induced NF-kappaB reporter; inhibition, % at 12.5 µM; AID 504558; 0.69% of 350,000 active; LMP1-induced NF-kappaB luciferase reporter cells, luminescence; in the data active = inhibition above about 41%;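 also: 0% = neutral control wells and 100% = reference inhibitor control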
Active calls of the source: *; ! = not active in a repeat.

What do the screens show for `Cc1ccc(S(=O)(=O)/N=C2\C=C(Nc3cccc(C(=O)O)c3)C(=O)c3ccccc32)cc1`?
Shn3 3UTR inh: -26.8; LGR2 antag: -26.9; EWS-Fli block: -73.2; MITF TRPM1 inh: 2.6; PAX8 inh HTS: -43.7; LMP1 NFkB inh: -11.7

What do the screens show for `C[C@H](CO)N1C[C@H](C)[C@H](CN(C)CC2CCCCC2)OCCCC[C@H](C)Oc2ccc(NC(=O)Nc3ccc(C(F)(F)F)cc3)cc2C1=O`?
LGR2 antag: 29.6; EWS-Fli block: -11.7; PAX8 inh HTS: 68.3*

What do the screens show for `CCC(=O)N(C)C[C@H]1Oc2cc(C#CC3(O)CCCC3)ccc2S(=O)(=O)N([C@H](C)CO)C[C@@H]1C`?
LGR2 antag: 7.7; EWS-Fli block: -2.1

Results for O=C(NCc1ccccc1)[C@H]1[C@H](CO)[C@H]2Cn3c(ccc(-c4cccc(F)c4)c3=O)[C@@H]1N2 ?
LGR2 antag: -7.9; EWS-Fli block: -13.3

How did COCC(=O)N1[C@H](CO)[C@H](c2ccc(-c3cccc(F)c3)cc2)C12CN(C(=O)C1CC1)C2 do in these assays?
LGR2 antag: 11.5

Results for CN1C(=O)c2cc(NC(=O)c3ccno3)ccc2OC[C@H]2O[C@@H](CC(=O)NCC3CC3)CC[C@@H]21 ?
LGR2 antag: -14.0; EWS-Fli block: -6.3; PAX8 inh HTS: -2.7

What do the screens show for `C[C@H]1CN([C@@H](C)CO)C(=O)c2cc(NS(=O)(=O)c3cn(C)cn3)ccc2O[C@@H]1CN(C)Cc1ccc(-c2ccccc2)cc1`?
LGR2 antag: -23.5; EWS-Fli block: 2.7; PAX8 inh HTS: -4.7

How did COCCCOc1cc(NCc2ccccc2)c2ncn(C(C)C)c2c1 do in these assays?
Shn3 3UTR inh: -18.8; LGR2 antag: 16.7; EWS-Fli block: 9.6; MITF TRPM1 inh: 56.5; PAX8 inh HTS: -1.7; LMP1 NFkB inh: 3.5

Results for C(=C\c1ccc(C2[C@@H]3CN(Cc4ccc5c(c4)OCO5)C[C@H]2N3)cc1)/c1ccccc1 (some centres not stated) ?
LGR2 antag: -17.8; EWS-Fli block: -10.6; PAX8 inh HTS: 81.0*!

What do the screens show for `CN1[C@H](C(=O)N2CCc3ccccc3C2)[C@@H](CO)[C@@H]2Cn3c(ccc(-c4ccccc4)c3=O)[C@@H]21`?
LGR2 antag: 3.3; EWS-Fli block: 17.8; PAX8 inh HTS: 67.6*

Results for COc1cccc2c1C(=O)c1c(O)c3c(c(O)c1C2=O)CC(O)(C(C)=O)CC3OC1CC(N(C)C)C(O)C(C)O1 (configuration not stated) ?
Shn3 3UTR inh: 94.3*; LGR2 antag: 100.6*; EWS-Fli block: 65.4*; MITF TRPM1 inh: 79.2*; PAX8 inh HTS: 103.0*; LMP1 NFkB inh: 93.4*

How did Cc1ccc(-c2c[n+]3c(n2-c2ccccc2)CCC3)cc1 do in these assays?
Shn3 3UTR inh: 90.6*; LGR2 antag: 1.9; EWS-Fli block: 13.5; MITF TRPM1 inh: 48.0; PAX8 inh HTS: 30.7; LMP1 NFkB inh: 18.9

Results for Cc1cc(C)nc(NC(N)=NCCc2ccccc2)n1 ?
Shn3 3UTR inh: 27.0; LGR2 antag: 23.9; EWS-Fli block: 4.0; MITF TRPM1 inh: 65.4*; PAX8 inh HTS: 50.6; LMP1 NFkB inh: 29.9

Results for Cc1cccc(/C=C/c2onc(C)c2[N+](=O)[O-])n1 ?
LGR2 antag: 70.5*; EWS-Fli block: 41.4; PAX8 inh HTS: 5.2

How did COc1ccc(NC(=O)N(C)C[C@H]2Oc3cc(C#CCC(C)C)ccc3S(=O)(=O)N([C@H](C)CO)C[C@H]2C)cc1 do in these assays?
LGR2 antag: 3.0; EWS-Fli block: -1.4; PAX8 inh HTS: 71.6*

How did C[C@H](CO)N1C[C@H](C)[C@H](CN(C)Cc2ccc(-c3ccccc3)cc2)Oc2ncc(C#C[C@@H](C)O)cc2C1=O do in these assays?
LGR2 antag: 6.2; EWS-Fli block: -9.3; PAX8 inh HTS: -19.5

How did C[C@@H]1CN([C@H](C)CO)C(=O)c2cc(NS(=O)(=O)c3ccc(F)cc3)ccc2O[C@@H]1CN(C)Cc1ccc(C(F)(F)F)cc1 do in these assays?
LGR2 antag: 11.6; EWS-Fli block: 68.1*; PAX8 inh HTS: 115.1*

What do the screens show for `O=C(c1cccs1)N1CC=C(c2ccccc2)CC1`?
Shn3 3UTR inh: -32.7; LGR2 antag: -17.8; EWS-Fli block: -36.0; MITF TRPM1 inh: -26.5; PAX8 inh HTS: -47.8; LMP1 NFkB inh: 73.3*

What do the screens show for `O=C(Nc1ccc(N2CCN(C(=O)c3cccs3)CC2)cc1)c1ccc([N+](=O)[O-])o1`?
Shn3 3UTR inh: -14.5; LGR2 antag: 12.9; MITF TRPM1 inh: 97.7*; PAX8 inh HTS: 98.5*; LMP1 NFkB inh: -51.1

How did CN(C)c1ccc2c(c1)[C@H]1C[C@H](CC(=O)N3CCCCC3)O[C@@H](CO)[C@H]1O2 do in these assays?
LGR2 antag: -4.4; EWS-Fli block: -10.1

What do the screens show for `CCOc1ccc(-n2c(-c3ccccc3)c[n+]3c2CCCCC3)cc1`?
Shn3 3UTR inh: inconclusive; LGR2 antag: 6.4; EWS-Fli block: 31.3; MITF TRPM1 inh: 63.0*; PAX8 inh HTS: 86.0*; LMP1 NFkB inh: 22.2

Results for CC(C)c1ccc(-c2csc3ncnc(N4CCN(C)CC4)c23)cc1 ?
Shn3 3UTR inh: 49.0; LGR2 antag: -2.0; EWS-Fli block: -2.1; MITF TRPM1 inh: -3.4; PAX8 inh HTS: 2.1; LMP1 NFkB inh: 49.1*

What do the screens show for `COc1ccccc1CCNC(=O)C1CCN(c2nnc(C)c3c(C)n(-c4ccc(C)cc4)nc23)CC1`?
Shn3 3UTR inh: 32.0; LGR2 antag: -4.5; EWS-Fli block: 44.6; MITF TRPM1 inh: 76.8*; PAX8 inh HTS: 51.2; LMP1 NFkB inh: -9.3

Results for COC1CCCN(Cc2cn(C)nc2-c2ccc(Oc3ccccc3)cc2)C1 (configuration not stated) ?
Shn3 3UTR inh: 21.2; LGR2 antag: -6.3; EWS-Fli block: 10.7; MITF TRPM1 inh: -14.9; PAX8 inh HTS: 2.8; LMP1 NFkB inh: 3.6

Results for O=C(CCN1C(=O)C2C3C=CC(C3)C2C1=O)N1CCN(c2ccccc2Cl)CC1 (configuration not stated) ?
Shn3 3UTR inh: 17.6; MITF TRPM1 inh: -9.8; LMP1 NFkB inh: 85.0*

How did CC(C)N=C(NS(=O)(=O)c1ccccc1)C(Cl)(Cl)Cl do in these assays?
Shn3 3UTR inh: 45.3; LGR2 antag: 62.0*; EWS-Fli block: 47.5; MITF TRPM1 inh: 79.0*; PAX8 inh HTS: 96.4*; LMP1 NFkB inh: -1.9

What do the screens show for `COC(=O)CCn1nnc(-c2cccs2)n1`?
Shn3 3UTR inh: 9.8; MITF TRPM1 inh: -1.0; LMP1 NFkB inh: 3.4

Results for Cc1ccnc(NC(=O)CCC(=O)c2cccs2)c1 ?
Shn3 3UTR inh: 40.4; LGR2 antag: 88.8*; EWS-Fli block: 77.6*; MITF TRPM1 inh: 40.6; PAX8 inh HTS: inconclusive; LMP1 NFkB inh: 59.2*

Screening results from PubChem BioAssay.
